“And” between values parts separate entries of the source, which are not always exact repeats. Equal entries are not always repeated. The whole screen tested about 5,500 compounds, of which about 2,000 (36%) were called active. Roughly 18% stayed inconclusive and do not appear here. Rule as the data show it: active = normalized growth mostly below about 0.91 (no sharp cut-off); inconclusive = no clear call, values can overlap the other calls; inactive = mostly above about 0.92. The list shows a part of the results.
Test: chemical genetic growth profiling, strain panel (AID 1159580);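 also: tested at 20 µM; growth read once vehicle control cultures reached saturation at 30 °C; 1 = growth at the plate median or of vehicle wells; lower values mean less growth of the strain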
Settings: S. cerevisiae deletion strains, growth OD

Measured: normalized growth

CC(=O)[C@@]1(O)CCC2C3CCC4=CC(=O)CC[C@]4(C)C3CC[C@@]21C (stereo partly drawn)
active: locus YDR137W, strain rgp1, active compounds read low 0.815
inactive: locus YAL021C, strain ccr4, active compounds read low 0.99 | locus YAL026C, strain drs2, active compounds read low 0.992 | locus YAL030W, strain snc1, active compounds read low 0.998 | locus YBL061C, strain skt5, active compounds read low 0.991 | locus YBR009C, strain hhf1, active compounds read low 0.995 | locus YBR021W, strain FUR4, active compounds read low 1.01 | locus YBR023C, strain chs3, active compounds read low 0.995 | locus YBR171W, strain sec66, active compounds read low 0.985 | locus YBR229C, strain ROT2, active compounds read low 0.993 | locus YBR231C, strain swc5, active compounds read low 0.999 | locus YBR279W, strain paf1, active compounds read low 0.986 | locus YCL011C, strain gbp2, active compounds read low 0.997 | locus YCL016C, strain dcc1, active compounds read low 0.992 | locus YCL029C, strain bik1, active compounds read low 1.01 | locus YCL061C, strain MRC1, active compounds read low 0.987 | locus YCL069W, strain vba3, active compounds read low 0.996 | locus YCR088W, strain abp1, active compounds read low 0.988 | locus YDL005C, strain med2, active compounds read low 0.975 | locus YDL035C, strain GPR1, active compounds read low 1.01 | locus YDL040C, strain nat1, active compounds read low 0.993 | locus YDL074C, strain BRE1, active compounds read low 1.04 | locus YDL101C, strain DUN1, active compounds read low 0.996 | locus YDL134C, strain PPH21, active compounds read low 0.99 | locus YDL185W, strain tfp1, active compounds read low 1.01 | locus YDL192W, strain arf1, active compounds read low 0.992 | locus YDR001C, strain nth1, active compounds read low 0.989 | locus YDR069C, strain doa4, active compounds read low 0.996 | locus YDR101C, strain arx1, active compounds read low 1.04 | locus YDR159W, strain sac3, active compounds read low 0.931 | locus YDR162C, strain NBP2, active compounds read low 0.977 | locus YDR195W, strain ref2 0.995 | locus YDR297W, strain sur2, active compounds read low 0.994 | locus YDR318W, strain mcm21, active compounds read low 0.99 | locus YDR334W, strain swr1, active compounds read low 0.992 | locus YDR335W, strain msn5, active compounds read low 1.01 | locus YDR388W, active compounds read low 1.01 | locus YDR392W, strain spt3, active compounds read low 0.891 | locus YDR502C, strain sam2, active compounds read low 1.01 | locus YEL003W, strain gim4, active compounds read low 0.999 | locus YEL037C, strain rad23, active compounds read low 0.993 | locus YEL061C, strain CIN8 (second series), active compounds read low 0.993 | locus YEL061C, strain CIN8, active compounds read low 0.995 | locus YER015W, strain faa2, active compounds read low 0.998 | locus YER016W, strain bim1, active compounds read low 0.99 | locus YER110C, active compounds read low 1.01 | locus YER111C, strain swi4, active compounds read low 0.987 | locus YER155C, strain BEM2 (second series), active compounds read low 0.995 | locus YER155C, strain BEM2, active compounds read low 1 | locus YER167W, strain BCK2, active compounds read low 0.994 | locus YFR010W, strain ubp6, active compounds read low 1.01 | locus YGL078C, strain dbp3, active compounds read low 1.04 | locus YGL086W, strain mad1, active compounds read low 1.03 | locus YGL167C, strain pmr1, active compounds read low 0.983 | locus YGL173C, strain kem1, active compounds read low 0.99 | locus YGL227W, strain vid30, active compounds read low 0.994 | locus YGL240W, strain doc1, active compounds read low 0.989 | locus YGL248W, strain PDE1, active compounds read low 0.985 | locus YGL253W, strain hxk2, active compounds read low 0.997 | locus YGR078C, strain PAC10, active compounds read low 0.991 | locus YGR135W, strain pre9, active compounds read low 0.966 | locus YGR252W, strain gcn5, active compounds read low 1.04 | locus YHR013C, strain ard1, active compounds read low 0.989 | locus YHR027C, strain rpn1, active compounds read low 0.992 | locus YHR030C, strain SLT2, active compounds read low 1 and 0.968 | locus YHR079C, strain IRE1 (second series), active compounds read low 1.01 | locus YHR079C, strain IRE1, active compounds read low 0.983 | locus YHR094C, strain hxt1, active compounds read low 0.999 | locus YHR129C, strain ARP1, active compounds read low 0.993 | locus YHR142W, strain chs7, active compounds read low 0.993 | locus YHR200W, strain rpn10, active compounds read low 1.02 | locus YIL066C, strain RNR3, active compounds read low 0.994 | locus YIL073C, strain SPO22, active compounds read low 1.03 | locus YIL125W, strain kgd1, active compounds read low 1.03 | locus YIR030C, strain dcg1, active compounds read low 1.01 | locus YJL092W, strain hpr5, active compounds read low 0.991 | locus YJL095W, strain BCK1 (second series), active compounds read low 0.992 | locus YJL095W, strain BCK1, active compounds read low 0.96 and 0.984 | locus YJL115W, strain asf1, active compounds read low 0.987 | locus YJL129C, strain trk1, active compounds read low 0.955 | locus YJL134W, strain LCB3, active compounds read low 0.998 | locus YJL154C, strain vps35, active compounds read low 0.987 | locus YJL164C, strain tpk1, active compounds read low 0.985 | locus YJL166W, strain qcr8, active compounds read low 0.998 | locus YJL168C, strain set2, active compounds read low 1 | locus YJL187C, strain SWE1 (second series), active compounds read low 0.994 | locus YJL187C, strain SWE1, active compounds read low 0.997 | locus YJR043C, strain POL32, active compounds read low 1.05

Reference: PubChem BioAssay AID1159580 (chemical genetic matrix, 2015)
